Most compounds without a hit are left out; they make up all but 4% or so of the library.
BoNT-A LC inh2 – BoNT/A light chain protease inhibitors, primary screen, biochemical, flow cytometry, MLPCN library; actives 0.17% (n = 360,000); Botulinum neurotoxin type A light chain protease (Clostridium botulinum A str. ATCC 3502); multiplex microsphere protease substrate cleavage; inhibition, % at 10 µM; AID 588499, 2011; also: plate controls were buffer without enzyme for full effect and enzyme alone for no effect
DUSP3 inh – VHR1 phosphatase inhibitors, primary screen, biochemical, absorbance, uHTS. Dual specificity protein phosphatase 3 (Homo sapiens), P51452. recombinant VHR phosphatase, pNPP absorbance. inhibition, % at 13.3 µM. actives 0.52% (n = 290,000). AID 1654, 2009; in the data active = inhibition above about 50%
Target sequence (P51452 whole entry, looked up): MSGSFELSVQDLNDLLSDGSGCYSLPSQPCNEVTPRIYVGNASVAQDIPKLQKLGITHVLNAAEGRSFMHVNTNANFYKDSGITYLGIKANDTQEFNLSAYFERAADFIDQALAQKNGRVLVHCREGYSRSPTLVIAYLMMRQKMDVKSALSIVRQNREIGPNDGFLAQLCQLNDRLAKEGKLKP
BoNT F protease – BoNT/F light chain protease inhibitors, primary screen, biochemical, flow cytometry, MLPCN library. actives 0.22% (n = 360,000). Botulinum neurotoxin type F light chain protease (Clostridium botulinum). inhibition, % at 10 µM. Multiplex microsphere protease cleavage assay; in the data active = inhibition above about 35%, passing the limit was not always enough; inconclusive = no clear call, values can overlap the other calls; also: plate controls were buffer without enzyme for full effect and enzyme alone for no effect
Bead autofluor – compound fluorescence in toxin protease inhibitor counterscreen; actives 3.1% (n = 360,000); fluorescence intensity (no concentration beside the values); compound autofluorescence counterscreen, microsphere flow cytometry; stronger effect = higher value; AID 624483; in the data active = fluorescence intensity above about 16000; inconclusive = no clear call, values can overlap the other calls
Anthrax LF prot – Bacillus anthracis LF protease inhibitors, primary screen, biochemical, multiplex microsphere, MLPCN library | Lethal factor (Bacillus anthracis), P15917 | multiplex microsphere protease cleavage assay | inhibition, % at 10 µM | actives 0.12% (n = 360,000); also: plate controls were buffer without enzyme for full effect and enzyme alone for no effect
MazEF act – activators of E. coli MazEF toxin-antitoxin RNase, primary screen, biochemical, fluorescence, uHTS. activation, % at 20 µM. Endoribonuclease toxin MazF (Escherichia coli (strain K12)), P0AE70. actives 0.32% (n = 350,000). AID 504720, 2011. FAM/BHQ RNA-DNA oligo cleavage fluorescence, 5 h; in the data active = activation above about 50%
Target sequence (P0AE70 whole entry, looked up): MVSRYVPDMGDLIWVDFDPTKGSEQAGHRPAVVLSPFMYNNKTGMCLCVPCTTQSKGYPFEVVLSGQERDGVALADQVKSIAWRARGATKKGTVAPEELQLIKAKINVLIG
An asterisk follows results filed as active; ? = inconclusive; / = no result given. Rule as the data show it, unless noted: active = inhibition above about 30%; inconclusive = no clear call, values can overlap the other calls; inactive = below that.

SMILES	BoNT-A LC inh2	DUSP3 inh	BoNT F protease	Bead autofluor	Anthrax LF prot	MazEF act
O=C(CN1CCN(S(=O)(=O)N2CCCCCC2)CC1)Nc1ccc(Br)cc1	-3	-2	-4	6189	5	1
O=C(Nc1ccsc1C(=O)NC1CCCCC1)c1ccccc1	?	-14	-2	20407*	-1	11
CCCOc1ccc(NC(=O)CC2C(=O)N(C)C(=S)N2Cc2cccs2)cc1 (centres undefined)	0	-8	-6	3106	-3	97*
CCn1c(SCC(=O)NCc2cccs2)nnc1-c1cccs1	-2	7	0	23563*	-1	0
COc1ccc(-n2ncc3c2CC(C)(C)CC3NC(=O)CCN2CCCCC2=O)cc1 (centres undefined)	0	2	3	4861	4	-24
O=C(NC1CCCC1)c1ccc(CS(=O)(=O)c2cccc(C(F)(F)F)c2)o1	-1	24	-4	22398*	-1	-9
Cc1nnc2n(c1=O)C(CS(=O)(=O)c1ccccc1)CS2 (centres undefined)	?	30	0	21322*	-6	-2
CC1(C)CC(N2CCOCC2)=CC(=[N+]2CCOCC2)C1	0	17	-3	4565	-6	-3
C(=N\Nc1nn[nH]n1)/c1ccccc1	-1	35	-4	5445	-4	-3
O=C(Nc1ccc2c(c1)OCCO2)C1CC(c2ccc(F)cc2)=NO1 (centres undefined)	0	20	-19	3762	-8	6
CS(=O)(=O)c1nc(S(=O)(=O)c2ccc(Cl)cc2)c(N2CCC(C(N)=O)CC2)s1	-1	-5	-1	4697	-5	5
Cc1ccc(-n2c(C)cn(C(=O)c3ccccc3)c2=S)cc1	2	9	2	15652	-1	-10
CN(C)C(Cc1ccccc1)C(=O)c1ccc(-c2ccccc2)cc1 (centres undefined)	?	10	-6	16369*	-2	-2
O=C(Nc1ccc(Cl)cc1)OC(CN1CCCCC1)C(F)(F)F (centres undefined)	0	14	-8	3749	2	-2
Cc1noc(C)c1C(=O)OCC(=O)Nc1ncc(C(F)(F)F)cc1Cl	-1	/	0	3559	-2	2
CCN1C(=O)CC(N2CCN(c3ccc(C(=O)c4ccccc4)cc3)CC2)C1=O (centres undefined)	0	57*	8	4201	-1	-7
Cn1c(=O)c2c(ncn2Cc2ccc(Cl)c(Cl)c2)n(C)c1=O	?	6	1	19612*	-8	-17
O=C(NCc1ccc(/C=N\NC(=O)C(=O)Nc2ccccc2Br)o1)C(=O)Nc1ccccc1	-7	22	-9	4160	2	-9
CC[C@]12c3[nH]c4ccc(Cl)cc4c3CCN1C(=O)[C@@H](CC(=O)NCCCN(C)C)C[C@@H]2C(=O)N1CCN(C(=O)C2CC2)CC1	0	/	-3	3883	4	9
COC(=O)n1c(=S)oc2cc(Cl)ccc21	/	2	/	/	/	/
Cc1c(NC(=O)c2cc(-n3cnnc3)ccc2Cl)cccc1-c1nc2ccccc2o1	0	18	-19	2147	-6	19
COc1ccc(CN2C(=O)CN(C3CCCCCC3)C(=O)C2c2ccc(OC)c(OC)c2)cc1 (centres undefined)	-1	7	-2	10137	-1	-2
O=C(NCCN1CCOCC1)c1ccc(-c2ccccc2)cc1	7	12	7	20391*	-1	2
CN(C)c1ccc(/C=C/c2cc[n+](C)cc2)cc1	-3	39	-7	16151*	-8	-312
O=C(Nc1ccc(Cl)cc1Cl)c1n[nH]c(Cn2cncn2)n1	?	6	-3	20568*	3	6
SMILES	BoNT-A LC inh2	DUSP3 inh	BoNT F protease	Bead autofluor	Anthrax LF prot	MazEF act
CC1=CC(=C2C(=O)NC(=O)NC2=O)C=C(C(F)(F)F)N1C(C)C	3	4	3	21183*	-13	10
Cc1cc2n(n1)SC(Nc1ccc(F)c(Cl)c1)N2 (centres undefined)	?	13	-4	20632*	1	-7
Cc1ccc(N=Nc2c(O)[nH]c3ccc(F)cc23)cc1	0	-4	?	3835	-16	474*
NC(=O)CSc1n[nH]c(-c2ccco2)n1	0	13	-8	4282	3	1
C=CCn1c(=O)/c(=C\c2ccccn2)s/c1=C(/C#N)C(=O)NCC1CCCO1 (centres undefined)	-1	11	-5	4397	-3	264*
COc1ccc2c(c1OC)C(=O)N1C2SC[C@H]1C(=O)NC1CCCC1 (some centres undefined)	-1	-4	4	5807	-3	9
N#C/C(=C/c1ccc(N2CCCCCC2)o1)c1ccc(Cl)cc1	7	6	1	22830*	-4	34
Cc1ccc2c(c1C)NC(C(=O)O)C1CC=CC21 (centres undefined)	?	-12	?	4176	?	-4
Cc1cccc(NC(=O)CSCC(=O)Nc2ccc(S(=O)(=O)N3CCCC3)cc2)c1	1	/	8	4654	-3	-2
CCn1c(/C=C/c2c(C)[nH]c3ccccc23)nc2ccccc2c1=O	0	-10	-7	11331	1	106*
CC(C)C(NC(=O)COc1ccccc1)C(=O)O (centres undefined)	6	16	9	19854*	-6	-1
COCc1[nH]nc2c1C1(CCSCC1)C(C#N)=C(N)O2	-3	-18	-8	9850	-8	-4
CCOc1ccc(-c2nn(-c3ccccc3)cc2/C=C2\SC(=S)N(C3CCS(=O)(=O)C3)C2=O)cc1 (centres undefined)	36*	30	43*	2755	29	-116
O=c1oc2ccc3ccccc3c2cc1-c1nc2ccccc2o1	1	/	-2	4400	3	329*
O=C(CN1C(=O)CCSc2ccccc21)Nc1ccc2c(c1)OCCO2	-1	22	-7	16584*	-7	-1
Cc1cccc(OCCCn2c(CO)nc3ccccc32)c1	-1	-1	1	4813	-2	-1
CCOc1cc(C2C(C#N)=C(N)OC(C)=C2C(C)=O)c(Br)c(Br)c1OC(C)C (centres undefined)	3	18	4	21864*	0	-9
Clc1ccccc1CN1CCN(c2ccccc2Cl)CC1	-2	27	-18	9768	-4	-2
C=CCNC(=O)Cn1nc(-c2ccccc2)ccc1=O	3	3	8	8262	-7	-1
Cc1cc(-c2ccc(S(=O)(=O)NCc3ccc(F)cc3)cc2)on1	0	8	4	5214	-2	3
